Measured values: PubChem BioAssay (NCATS)
Results filed as inconclusive are left out. Activity calls are given as the source filed them. Calls follow the shape of the dose curve; as a rule, active = well fitted curve in the direction sought with a large enough effect; inconclusive = small, poorly fitted or top-dose-only effect, or another doubt; inactive = no such curve, though single readings can be large; an effect the other way counts as inactive or inconclusive.

What was measured:
[1] = NS1 protein of Zika virus - qHTS assay to identify small molecule inhibitors in human HEK 293 cells (AID 1347053); also: series mostly up to about 46 µM; nearly all actives have a fitted effect of over 55% in size
How it was run: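 Following 20 h seeding, HEK 293 cells took compound, then 1 h later ZIKV MR766 (MOI = 0.5). Incubation ran 24 h at 37 C before TR-FRET detection of NS1; a drop in signal indicates inhibition.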

[2] = qHTS of pediatric cancer cell lines to identify multiple opportunities for drug repurposing: Primary screen for TC32 cells (AID 1347089); also: nearly all actives have a fitted effect of over 60% in size
How it was run: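 Luminescent ATP read-out (CellTiter-Glo) of metabolically active TC32 cells after 48 h exposure. Concentration-response curves came from 11-point (MIPE, 0.78 nM–46 µM) or 8-point (NPC, 0.59 nM–46 µM) primary titrations; follow-up used 11 points.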

[3] = qHTS of pediatric cancer cell lines to identify multiple opportunities for drug repurposing: Primary screen for DAOY cells (AID 1347090); also: series mostly up to about 46 µM; nearly all actives have a fitted effect of over 55% in size
How it was run: (§1)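 Cell viability, CellTiter-Glo luminescence; 500-1,000 cells/well, 8- or 11-point titration, 48 h compound exposure at 37 degrees C, 5% CO2. Controls: DMSO neutral, bortezomib 2.3 µM final as positive.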

[4] = qHTS of pediatric cancer cell lines to identify multiple opportunities for drug repurposing: Primary screen for SJ-GBM2 cells (AID 1347091)
How it was run: as §1

[5] = qHTS of pediatric cancer cell lines to identify multiple opportunities for drug repurposing: Primary screen for A673 cells (AID 1347092); also: nearly all actives have a fitted effect of over 45% in size
How it was run: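 Cell viability of A673 measured by CellTiter-Glo ATP luminescence after 48 hours compound exposure. Dilution series spanned 0.78 nM to 46 µM (MIPE, 11-point) or 0.59 nM to 46 µM (NPC, 8-point); bortezomib 2.3 uM positive control.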

[6] = qHTS of pediatric cancer cell lines to identify multiple opportunities for drug repurposing: Primary screen for SK-N-MC cells (AID 1347093); also: series mostly up to about 46 µM
How it was run: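 Metabolically active cells were quantified by ATP-dependent luminescence (CellTiter-Glo, 15 min at room temperature) following 48 h treatment. Cells had been plated at 500-1,000 per well and settled for 5 h beforehand.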

[7] = qHTS of pediatric cancer cell lines to identify multiple opportunities for drug repurposing: Primary screen for BT-37 cells (AID 1347094); also: series mostly up to about 57 µM
How it was run: (§2)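 Primary screen of approved and investigational compounds on cells in growth media at 37 degrees C, 5% CO2. MIPE set at 11-point and NPC set at 8-point dilutions; viability scored by ATP-based luminescence at 48 hours.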

[8] = qHTS of pediatric cancer cell lines to identify multiple opportunities for drug repurposing: Primary screen for NB-EBc1 cells (AID 1347095)
How it was run: as §2

[9] = qHTS of pediatric cancer cell lines to identify multiple opportunities for drug repurposing: Primary screen for U-2 OS cells (AID 1347096); also: nearly all actives have a fitted effect of over 50% in size
How it was run: (§3)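 Cells (500-1,000/well) rested 5 h, then received compounds for 48 h; metabolically active cells were measured by CellTiter-Glo luminescence. Final concentrations spanned up to 46 µM (MIPE, 11-point) or 0.59 nM-46 µM (NPC, 8-point) in primary screens, 11-point in follow-ups.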

[10] = qHTS of pediatric cancer cell lines to identify multiple opportunities for drug repurposing: Primary screen for Saos-2 cells (AID 1347097); also: nearly all actives have a fitted effect of over 40% in size
How it was run: as §2

[11] = qHTS of pediatric cancer cell lines to identify multiple opportunities for drug repurposing: Primary screen for SK-N-SH cells (AID 1347098); also: nearly all actives have a fitted effect of over 65% in size
How it was run: as §3

[12] = qHTS of pediatric cancer cell lines to identify multiple opportunities for drug repurposing: Primary screen for NB1643 cells (AID 1347099); also: nearly all actives have a fitted effect of over 50% in size
How it was run: as §2

[13] = qHTS of pediatric cancer cell lines to identify multiple opportunities for drug repurposing: Primary screen for LAN-5 cells (AID 1347100)
How it was run: as §3

[14] = qHTS of pediatric cancer cell lines to identify multiple opportunities for drug repurposing: Primary screen for BT-12 cells (AID 1347101); also: nearly all actives have a fitted effect of over 25% in size
How it was run: as §3

[15] = qHTS of pediatric cancer cell lines to identify multiple opportunities for drug repurposing: Primary screen for Rh18 cells (AID 1347102); also: nearly all actives have a fitted effect of over 65% in size
How it was run: as §3

[16] = qHTS of pediatric cancer cell lines to identify multiple opportunities for drug repurposing: Primary screen for OHS-50 cells (AID 1347103); also: nearly all actives have a fitted effect of over 40% in size
How it was run: as §3

[17] = qHTS of pediatric cancer cell lines to identify multiple opportunities for drug repurposing: Primary screen for RD cells (AID 1347104); also: nearly all actives have a fitted effect of over 55% in size
How it was run: as §2

[18] = qHTS of pediatric cancer cell lines to identify multiple opportunities for drug repurposing: Primary screen for MG 63 (6-TG R) cells (AID 1347105); also: nearly all actives have a fitted effect of over 50% in size
How it was run: as §2

[19] = qHTS of pediatric cancer cell lines to identify multiple opportunities for drug repurposing: Primary screen for Rh30 cells (AID 1347107); also: series mostly up to about 46 µM; nearly all actives have a fitted effect of over 75% in size
How it was run: as §3

[20] = qHTS of pediatric cancer cell lines to identify multiple opportunities for drug repurposing: Primary screen for control Hh wild type fibroblast cells (AID 1347106);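 also: series mostly up to about 46 µM; a drop in luminescence marks cytotoxicity and a rise apparent proliferation; nearly all actives have a fitted effect of over 55% in size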
How it was run: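 Viability after 48 h compound treatment at 37C, 500-1,000 cells/well, read as ATP luminescence with CellTiter-Glo. Primary screens used 11-point (MIPE, 0.78 nM-46 µM) or 8-point (NPC, 0.59 nM-46 µM) final concentrations; follow-up screens used 11-point dilutions.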

Measured: Potency

CCCCCCCCCCC(CO)CCCCCCCC (stereo not drawn)
not listed: [20]
inactive: all other assays above

NC(=O)CC[C@@H](N)C(=O)O
inactive: all assays above

CCCC(O)C(CC)CO (stereo not drawn)
inactive: all assays above

O=C(O)CNC(=O)c1ccccc1I
not listed: [20]
inactive: all other assays above

CC1(c2ccccc2)OC(C(=O)O)=CC1=O (stereo not drawn)
inactive: all assays above

CCN(CC)CCOC(=O)C(c1ccccc1)c1ccccc1
not listed: [18]
inactive: all other assays above

CCN(CC)CCc1nc(-c2ccccc2)no1
inactive: all assays above

CN1CCN(C(=O)C2CCCCC2)CC1
not listed: [20]
inactive: all other assays above

CC(=O)Nc1ccc(C(=O)O)cc1
not listed: [20]
inactive: all other assays above

NC(=O)CCCCC1CCSS1 (stereo not drawn)
inactive: all assays above

CCCOC(=O)c1ccc(N)cc1
inactive: all assays above

CCOC(N)=O
not listed: [16]
inactive: all other assays above

NNc1nnc(NN)c2ccccc12
not listed: [20]
inactive: all other assays above

C[N+](C)(C)CC[N+]1(C)Cc2c(Cl)c(Cl)c(Cl)c(Cl)c2C1
inactive: all assays above
